Pf Dd2 growth – qHTS Primary assay for Inhibitors of Plasmodium falciparum Dd2 growth in vitro. Potency, µM (top dose mostly 28.9 µM), hits mostly inhibitors. P. falciparum Dd2 growth, SYBR Green, 72 h. hit rate 4.3% among 120,000; active means well fitted inhibition curve with a large enough effect; further: nearly all actives have a fitted effect of over 65% in size
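Infected erythrocytes (Dd2, 0.3% parasitemia, 2.5% hematocrit final) are added to compound in RPMI-1640/Albumax II medium, grown 72 h at 37C in low oxygen, then lysed with saponin/Triton-X containing SYBR Green and read by fluorescence.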
Hits are given with their value; – = inactive; ! = a repeat was not active. Only a selection was taken, and hits are over-represented in it overall.

SMILES	Pf Dd2 growth
CC(Cn1cccn1)C(=O)N1CCc2[nH]nc(-c3ccc(Cl)cc3)c2C1 (stereo not drawn)	–
Cc1nc(N)nc(C)c1CC(=O)N1CC2(CCNCC2)CC1C(=O)O (stereo not drawn)	–
Fc1ccccc1-c1nnc([C@H]2CCN(Cc3ccccc3)C2)o1	–
C=CCn1cc(CN2CCOc3c(O)cc(-c4cccc(Cl)c4)cc3C2)cn1	11µM
CCC[C@@H]1CN(c2cc(OC)nc(N)n2)C[C@H]1C(=O)O	–
CCc1cc(=O)n(CC(=O)Nc2ccc(C)cc2Cl)c(N2CCOCC2)n1	–
COc1cccc(CNC(=O)Cn2ccn3nc4c(c3c2=O)CCCC4)c1	–
O=C(c1ccc(-c2ccccc2CO)nc1)N1CCC(CCc2ccccc2)CC1	–
Cc1cccc(Cn2c(SCc3ccc(C(=O)NCc4ccccc4F)cc3)nc3cccnc32)c1	–
COC(=O)[C@@H]1Cc2ncn(C(C)C)c2CN1S(=O)(=O)c1cccs1	–
COc1ccc(CN(Cc2ccco2)C(=O)COc2ccccc2Cl)cc1	–
CCOc1ccc(CNC(=O)c2cc(=O)[nH]c3ccc(S(=O)(=O)N4CCCC4)cc23)cc1	–
Cn1c(CCNC(=O)C2CCN(c3cn[nH]c(=O)c3)C2)nc2ccccc21 (stereo not drawn)	–
CC(NC(=O)c1cc(-c2ccc(F)cc2)cn1C)c1ccccn1 (stereo not drawn)	–
CC(=O)c1cc(CN(CCc2ccccc2)CC2CCCN(C)C2)cs1 (stereo not drawn)	12.6µM
Fc1ccc(-c2noc(-c3ncn4c3COC(c3ccccc3Cl)C4)n2)cc1 (stereo not drawn)	–
Cc1sc2ccn(C)c(=O)c2c1C(=O)NC1CCN(Cc2ccccc2)CC1	–
COc1ccccc1NC(=O)Cn1c(SCC(=O)Nc2ccc(F)cc2)nc2ccccc21	–
COc1cc2nc(SCC(=O)Nc3ccc(F)cc3)n3nc(CCn4c(C)nc5ccccc54)nc3c2cc1OC	–
CCOC(=O)c1ccc(NC(=O)CCc2c(C)nc3cc(-c4ccc(OC)cc4OC)nn3c2C)cc1	5µM
Cc1cc(C)cc(-c2ccccc2CN)c1	12.6µM
COc1ccc(OC)c(NC(=O)c2sc3nc4c(cc3c2N)CCCCCC4)c1	–
Cc1cc(C)cc(OCC(=O)NCC(c2ccc(Cl)cc2)N2CCCCC2)c1 (stereo not drawn)	11µM
COc1ccc2[nH]cc(CCNC(=O)CCC[C@H]3NC[C@@H]4C[C@H]3CN(Cc3ccccc3)C4)c2c1	10µM
COC(=O)Cc1c(C)c2ccc3c(c2oc1=O)CN(Cc1ccc(C)cc1)CO3	11µM
SMILES	Pf Dd2 growth
COCCNC(=O)[C@H]1C[C@H](Oc2cccnc2)CN1C(=O)c1cccc(OC)c1	–
CCOc1ccc(CCNC(=O)CCc2c(C)nc3c(c(C)nn3-c3ccc(C)c(C)c3)c2C)cc1	–
Cc1ccc(C2Cn3nnc(-c4nc(-c5ccc(C(F)(F)F)cc5)no4)c3CO2)c(C)c1 (stereo not drawn)	–
Cc1cccc(-c2cnc3[nH]cc(CC(N)=O)c3c2)c1	–
COc1cccc(C(=O)N2CCN(C(C(=O)O)c3cc(C)cc(C)c3)CC2)c1 (stereo not drawn)	–
O=C(c1ccccc1F)N1CCC2(CC1)CC(OCC1CC1)CCO2 (stereo not drawn)	–
O=C(N[C@H]1CCN2C(=O)c3cc(-c4ccccc4F)ccc3NC(=O)[C@@H]2C1)c1ccc(F)c(Cl)c1	–
Fc1ccc(-c2ccc3ncc(Nc4ccc5c(c4)OCO5)n3n2)cc1	–
O=C(NCC1CCN(c2cc(-c3ccccc3)[nH]n2)CC1)c1ccc[nH]c1=O	–
COc1ccc(C(=O)Nc2nc3c(s2)C[C@@H]2[C@](C)(CO)[C@H](O)CC[C@@]2(C)[C@@H]3CC(=O)NCc2ccco2)cc1	2µM
O=C(NC1CC1)c1ccc(Cn2c(SCc3ccc(F)cc3)nc3cccnc32)cc1	–
COc1ccc(Nc2nnc(-c3ccc(C)c(S(=O)(=O)N4CCN(C)CC4)c3)c3ccccc23)cc1	8.91µM
COc1ccc(CCNC(=O)c2cc3cn(C(C)C)cc3s2)cc1OC	8.91µM
CCC(C)NC(=O)CN1CN(c2ccccc2)C2(CCN(C(=O)c3cccc(OC)c3)CC2)C1=O (stereo not drawn)	–
Cc1cc(C)c(-c2n[nH]c3c2C(c2ccccc2F)N(Cc2ccco2)C3=O)c(O)c1 (stereo not drawn)	3.98µM
O=C(NC1CCCCCC1)c1ccc2c(c1)sc1nc(-c3ccc(F)cc3)cn12	–
Cc1cccc(CCNC(=O)C2N(C(C)C)C(=O)C23CCCC3)c1 (stereo not drawn)	–
COCC(=O)NC[C@H]1OC[C@@H](NCC(C)(C)C)[C@@H]1O	–
CCOc1cc(=O)n2c(c1C(=O)Nc1ccc(F)cc1Cl)CCCC2	–
CC(=O)N1CCC([C@@H]2CN(C3CCN(C(C)=O)CC3)C[C@H]2CO)CC1	–
Cc1noc(C)c1Cn1cc2c3c(cccc31)[C@H](CC(C)C)N[C@H](C(=O)O)C2	–
CCN(Cc1ccncc1)C(=O)c1cc(-c2cnc(C)nc2)nc2c(C)cccc12	–
COc1ccc(C(=O)N2CCC3(CC2)C(=O)Nc2ccccc23)cc1	–
Cc1cccc(O[C@H]2COCCN(C(=O)c3cc(C)nn3C)C2)n1	–
COCCOc1ccc2c(n1)CCN(C(=O)Cc1cccc(OC)c1)C2	–
SMILES	Pf Dd2 growth
Cc1cnc(C2CCNC2)n1Cc1ccccc1 (stereo not drawn)	–
CCC(=O)N1CCN(c2nc3c(s2)CC(C(=O)NCc2ccc(F)cc2)CC3)CC1 (stereo not drawn)	–
Cc1cc(F)ccc1OC1(C(=O)O)CCN(c2ncnc3nc[nH]c23)CC1	–
COc1ccc(CNC(=O)CSc2nc(-c3ccc(OC)cc3)cc(C(F)(F)F)n2)cc1	–
CCCNC(=O)C1COC2(CCN(C(=O)Cc3ccccc3)CC2)N1C(=O)c1cccc(C)c1 (stereo not drawn)	–
CCCNC(=O)C1CCC(Cn2c(=O)c3sccc3n(Cc3ccccc3C)c2=O)CC1 (stereo not drawn)	–
CCOC(=O)C1(Cc2ccccc2F)CCCN(C(=O)C(=O)c2ccco2)C1 (stereo not drawn)	–
COCCNC(=O)[C@@H]1CCC[C@@H](NCc2nccn2C)CN(C)C(=O)C1	–
COc1ccc(F)c(-c2nc(CN3CCN4C(=O)CNC(=O)C4C3)c(C)o2)c1 (stereo not drawn)	–
CS(=O)(=O)N1CCC(CC(=O)NCc2ccccc2)C1 (stereo not drawn)	–
COc1ccccc1C(=O)N1CCC2(CC(c3cccc(C(F)(F)F)c3)=NO2)C1 (stereo not drawn)	–
O=C(c1ccccc1F)N1CCCC(n2cc(-c3nc(C4CC4)no3)nn2)C1 (stereo not drawn)	–
COc1ccc(Cc2noc(-c3ccc(N(C)Cc4nonc4C)nc3)n2)cc1	–
O=C(Cn1c(=O)oc2ccccc21)NCc1ccc(Cl)cc1	–
COc1ccc(-c2nnc3n2CCN(C(=O)C2CCCC2)C3)cc1	–
Cc1cccc(-n2ncc(C(=O)N3CCOCC3)c2C2CCN(C(=O)OC(C)(C)C)CC2)c1	–
O=C1N(CCCCOc2ccccc2)c2ccccc2NC12CCNCC2	7.9µM
